Assay results from PubChem BioAssay (NCATS).
Several values for one entry are separate records, joined by “and”; a condition that tells them apart may be missing. Equal entries are not always repeated. Records with an inconclusive call do not appear. Where a call stands in place of a potency, no number is given. A structure can be active in one record and inactive in another. Activity calls are given as the source filed them. Unless noted, calls come from the whole dose curve; as a rule, active = well fitted curve in the direction sought with a large enough effect; inconclusive = small, poorly fitted or top-dose-only effect, or another doubt; inactive = no such curve, though single readings can be large; an effect the other way counts as inactive or inconclusive.

Key:
[1] = qHTS for Inhibitors of Plasmodium falciparum (DD2) proliferation (AID 504314); note: potency is the fitted concentration of half-maximal effect;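 for activity, negative = inhibition: parasite DNA measured by SYBR Green fluorescence after red cell lysis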
Summary of the method: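 Parasite proliferation measured as SYBR Green signal from Plasmodium DNA, mature erythrocytes lacking DNA. 72 h incubation, 37C; activity scaled between vehicle and 0.29 uM artemisinin, with correction from vehicle-only plates.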

[2] = qHTS for Inhibitors of Plasmodium falciparum (GB4) proliferation (AID 504315); note: nearly all actives have a fitted effect of over 50% in size; note: potency is the fitted concentration of half-maximal effect
Summary of the method: (§1)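 Parasite growth measured as SYBR Green DNA fluorescence (ex 485, em 535 nm) after overnight lysis following 72 h culture at 37 °C, 0.3% parasitemia, 2.5% hematocrit. Values normalized against DMSO and 0.29 uM artemisinin controls, with plate-stack correction.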

[3] = qHTS for Inhibitors of Plasmodium falciparum (7G8) proliferation (AID 504316); note: nearly all actives have a fitted effect of over 65% in size; note: potency is the fitted concentration of half-maximal effect
Summary of the method: as §1

[4] = qHTS for Inhibitors of Plasmodium falciparum (HB3) proliferation (AID 504318); note: nearly all actives have a fitted effect of over 60% in size; note: potency is the fitted concentration of half-maximal effect
Summary of the method: as §1

[5] = target: Atrial natriuretic peptide receptor 1 (Homo sapiens) (UniProt P16066); assay: Natriuretic polypeptide receptor (hNpr1) antagonism - Pilot CMLD screen (AID 1347052; calls by dose curve;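 note: cGMP level read as GloSensor luciferase luminescence after agonist stimulation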; note: potency is the fitted concentration of half-maximal effect)
[6] = qHTS for Inhibitors of Plasmodium falciparum (CP250) proliferation (AID 504320)
Summary of the method: as §1

Chain of Atrial natriuretic peptide receptor 1 (Homo sapiens) (P16066 whole entry, looked up): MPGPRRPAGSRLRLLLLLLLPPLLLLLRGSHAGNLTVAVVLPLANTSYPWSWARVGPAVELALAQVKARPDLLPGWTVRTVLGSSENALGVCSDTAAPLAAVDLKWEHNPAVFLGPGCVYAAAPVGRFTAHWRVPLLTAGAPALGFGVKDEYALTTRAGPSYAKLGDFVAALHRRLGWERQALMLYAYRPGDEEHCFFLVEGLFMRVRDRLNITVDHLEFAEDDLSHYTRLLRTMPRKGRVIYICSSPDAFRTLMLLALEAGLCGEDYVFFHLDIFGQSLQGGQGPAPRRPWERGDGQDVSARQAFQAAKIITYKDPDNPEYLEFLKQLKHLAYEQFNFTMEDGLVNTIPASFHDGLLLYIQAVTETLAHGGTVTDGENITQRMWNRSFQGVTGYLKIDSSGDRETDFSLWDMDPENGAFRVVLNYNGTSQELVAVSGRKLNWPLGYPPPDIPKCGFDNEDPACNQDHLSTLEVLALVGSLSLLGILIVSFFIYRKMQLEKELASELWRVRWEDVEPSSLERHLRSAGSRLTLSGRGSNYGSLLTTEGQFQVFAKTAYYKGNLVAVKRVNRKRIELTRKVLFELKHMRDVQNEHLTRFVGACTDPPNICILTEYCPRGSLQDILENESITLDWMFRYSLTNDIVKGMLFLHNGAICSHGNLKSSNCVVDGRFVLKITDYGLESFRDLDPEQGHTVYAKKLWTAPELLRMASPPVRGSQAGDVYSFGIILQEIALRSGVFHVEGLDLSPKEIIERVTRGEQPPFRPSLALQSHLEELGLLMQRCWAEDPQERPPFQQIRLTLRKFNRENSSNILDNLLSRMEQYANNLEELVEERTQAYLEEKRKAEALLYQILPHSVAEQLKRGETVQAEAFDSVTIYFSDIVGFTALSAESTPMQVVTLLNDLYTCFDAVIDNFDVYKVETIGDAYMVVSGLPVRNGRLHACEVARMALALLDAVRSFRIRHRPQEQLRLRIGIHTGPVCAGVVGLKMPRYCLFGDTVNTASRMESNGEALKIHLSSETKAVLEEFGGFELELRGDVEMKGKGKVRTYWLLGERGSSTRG

SMILES	Potency [1]	Potency [2]	Potency [3]	Potency [4]	Potency [5]	Potency [6]	activity, negative = inhibition [1]
CC(CCN1CCCCc2nc(C)c(C)cc21)=NO[C@H](C)c1cn([C@@H]2COC[C@@H]2O)nn1	inactive	inactive	inactive	inactive	inactive		
CC12C=C(C=Cc3ccc(Br)cc3)C(C)(C1)C(c1ccc(Br)cc1)CC2=O (stereo unspecified)	1.5 µM (active)	1.69 µM (active)	1.69 µM (active)	1.69 µM (active)	inactive		
CC(C)(C)c1nc(-c2ccccc2)oc1Nc1ccc2ccccc2c1	1.69 µM (active)	1.9 µM (active)	1.51 µM (active)	2.94 µM (active)	inactive		
CC(=O)OC[C@H]1O[C@H](CC=NO[C@@H](C)c2cn([C@H](CO)Cc3ccccc3)nn2)C=C[C@@H]1OC(C)=O	inactive	inactive	inactive	inactive	inactive	inactive	
COC1=C[C@H](C(=O)NCCOC(C)=O)[C@H](C)[C@@H](c2ccccc2)CC1=O	inactive	inactive	inactive	inactive	inactive	inactive	
C#CCCOC(=O)N1C2=NC(C(=O)OC)=C(C(=O)OC)[C@@H]3N(CC=C)c4ccccc4[C@]23C[C@H]1C(=O)OC		inactive	inactive	inactive	inactive	inactive	5.23% [at 1.12 µM] (inactive)
C=CCN1C(=O)C2(CC(C)=C[C@@H](C)O2)c2c(Br)cccc21 (stereo partly specified)	inactive	inactive	inactive	inactive	inactive		
CC(=O)OC[C@H]1O[C@H](CC=NO[C@H](C)CN2CCCCc3nc(C)c(C)cc32)C=C[C@@H]1OC(C)=O	inactive	inactive	inactive	inactive	inactive		
C=C(C)C(O)C=Cc1ccc(Br)cc1 (stereo unspecified)	inactive	inactive	inactive	inactive	inactive		
O=C(c1ccccc1)[C@@H]1O[C@@H]1c1ccccc1	inactive	inactive	inactive	inactive	inactive		
CC(C)CON=C1C[C@@H](O)[C@@H](O)[C@@H]2[C@H]3C(=O)N(C4CCCCC4)C(=O)[C@@H]3CC[C@@H]12	inactive	inactive	inactive	inactive	inactive	inactive	
COC(=O)C1=C(C(=O)OC)[C@@H]2Nc3ccccc3[C@@]23C[C@@H](C(=O)OC)N(C(=O)NC(C)(C)C)C3=N1	inactive	inactive	inactive	inactive	inactive		
COC(=O)[C@@]1(C=C2c3ccc(F)cc3[C@@H](OC)[C@@H]2C)[C@@H]2OCCC[C@@H]21	inactive	inactive	inactive	inactive	inactive		
COC(=O)NC(C=Cc1ccccc1)C(C(C)=O)C(=O)OC (stereo unspecified)	inactive	inactive	inactive	inactive	inactive		
COc1cc2c(cc1OC)C1OC(c3ccsc3)(C2)Oc2cc(C)oc(=O)c21 (stereo unspecified)	inactive	inactive	inactive	inactive	inactive		
COC(=O)NC(CCc1ccccc1)C(C(C)=O)C(=O)OC (stereo unspecified)	inactive	inactive	inactive	inactive	inactive		
C=C(CCN1C=C(C(=O)OCC)C(c2ccccc2)NC1=O)OC (stereo unspecified)	inactive	inactive	inactive	inactive	inactive		
CC[C@H](C)[C@@H](NC(=O)O[C@@H]1C(=O)c2cc(OC)ccc2O[C@H]1c1ccc(OC)c(Br)c1)C(=O)OC	inactive	inactive	inactive	inactive	inactive	inactive	
Cc1cc(C)cc(CO[C@H]2C=C[C@@H](c3ccccc3)O[C@H]2CO)c1	inactive	inactive	inactive	inactive	inactive	inactive	
C=C(C)CCN1C(=O)NC(c2cccc(C(F)(F)F)c2)C(C(=O)OC)=C1C (stereo unspecified)	inactive	inactive	inactive	inactive	inactive	inactive	
CC[C@H](C)[C@@H](NC(=O)O[C@H]1C(=O)c2ccc(OC)cc2O[C@@H]1c1ccc2c(c1)OCO2)C(=O)OC	inactive	inactive	inactive	inactive	inactive	inactive	
COC(=O)CC=C[C@@H](C)[C@@H](C=NO[C@H](C)c1cn([C@@H]2COC[C@@H]2O)nn1)N[S+](=O)([O-])c1ccc(C)cc1	inactive	inactive	inactive	inactive	inactive	inactive	
C=CCOC(=O)N[C@H](C(C(=O)OC)=C(C)NCc1ccccc1)c1cccc(C(F)(F)F)c1	inactive	inactive	inactive	inactive	inactive and 1.33 µM (active)	inactive	
COC(=O)CCCC1=CC2=CC(=O)C(C)(OC(=O)c3cccs3)C(=O)C2=CN1CC(C)C (stereo unspecified)	inactive	inactive	inactive	inactive	inactive	inactive	
CC1(OC(=O)C2CCCC2)C(=O)C=C2C=C(c3ccsc3)N(C3CCCC3)C=C2C1=O (stereo unspecified)		inactive	inactive	inactive	inactive	inactive	-4.53% [at 1.12 µM] (inactive)

SMILES	Potency [1]	Potency [2]	Potency [3]	Potency [4]	Potency [5]	Potency [6]	activity, negative = inhibition [1]
CC1(OC(=O)c2cnc3ccccc3n2)C(=O)C=C2C=C(C3CC3)OC=C2C1=O (stereo unspecified)	inactive	inactive	inactive	inactive	inactive	inactive	
C=CCO[C@@H]1C=C[C@@H](c2ccccc2)O[C@@H]1COC	inactive	inactive	inactive	inactive	inactive	inactive	
COc1ccc2c(c1)O[C@H](c1ccc3c(c1)OCO3)[C@@H](OC(=O)Nc1cc(OC)c(OC)c(OC)c1)C2=O	inactive	inactive	inactive	inactive	inactive	inactive	
COc1cccc([C@H]2Oc3ccc(OC)cc3C(=NOC[C@@H](O)COCc3ccco3)[C@H]2O)c1	inactive	inactive	inactive	inactive	inactive	inactive	
COC(=O)C1=C(C(=O)OC)[C@@H]2N(C)c3ccc(OC)cc3[C@@]23C[C@@H](C(=O)OC)N(C(=O)c2cc(C)oc2C)C3=N1	inactive	inactive	inactive	inactive	inactive	inactive	
CCN1C(=NCC(C)C)N[C@H](c2ccccc2)[C@H](C(=O)OC)[C@H]1C	inactive	inactive	inactive	inactive	inactive	inactive	
CC(CCC#N)[N+](=O)[O-] (stereo unspecified)	inactive	inactive	inactive	inactive	5.31 µM (active)	inactive	
CC(=O)OC[C@H]1O[C@@H](ON=C(C)CCN2CCCCc3nc(C)c(C)cc32)[C@H](OC(C)=O)[C@@H](OC(C)=O)[C@H]1OC(C)=O	inactive	inactive	inactive	inactive	inactive	inactive	
CCN1C(=O)N[C@@H](CCc2ccccc2)[C@H](C(C)=O)[C@H]1C	inactive	inactive	inactive	inactive	inactive	inactive	
CC#CCN1C(=O)N(C)C(c2ccccc2)C(C(=O)OC)=C1C (stereo unspecified)	inactive	inactive	inactive	inactive	inactive	inactive	
C[C@@H]1CC2CCC[C@@H]2[C@]2(O1)C(=O)Nc1cccc(Br)c12 (stereo partly specified)	inactive	inactive	inactive	inactive	inactive	inactive	
Cc1ccc(S(=O)(=O)OC[C@@H]2CN3[C@H](c4ccc(Br)cc4)[C@H](C)CC[C@H]3C(=O)O2)cc1	inactive	inactive	inactive	inactive	inactive	inactive	
COC(=O)C1C[C@@]23C(=NN=C(SC)C2N(C)c2ccc(OC)cc23)N1C(C)=O (stereo partly specified)	inactive	inactive	inactive	inactive	inactive	inactive	
C=CCN1C=C2C(=O)C(C)(OC(=O)C3CCCC3)C(=O)C=C2C=C1c1ccsc1 (stereo unspecified)	inactive	inactive	inactive	inactive	inactive	inactive	
CCN1C(=O)[C@@H]2[C@H]3[C@H](O)[C@H](O)CC(=NO[C@H](C)c4cn([C@H](CO)Cc5ccccc5)nn4)[C@@H]3CC[C@H]2C1=O	inactive	inactive	inactive	inactive	inactive	inactive	
C[C@@H]1C=CCCO[C@]12C(=O)N(CC1CC1)c1ccccc12	inactive	inactive	inactive	inactive	inactive	inactive	
OC[C@H]1O[C@H](c2ccccc2)C=C[C@H]1O	inactive	inactive	inactive	inactive	inactive	inactive	
C[C@@H]1C[C@H]2CC(=O)N3[C@H](CC(=O)N2[C@H]1c1ccccc1)C[C@@H](C)[C@@H]3c1ccccc1	inactive	inactive	inactive	inactive	inactive	inactive	
COC(=O)c1ccc(CN2C(=O)C3(CC(C)=C[C@@H](C)O3)c3c(Br)cccc32)cc1 (stereo partly specified)	inactive	inactive	inactive	inactive	inactive	inactive	
COC(=O)N[C@H](CC(C)=O)c1cccc(C(F)(F)F)c1	inactive	inactive	inactive	inactive	inactive	inactive	
C=CCOC(=O)N[C@H](c1ccco1)C(C(C)=O)C(C)=O	inactive	inactive	inactive	inactive	inactive	inactive	
CC=COC(=O)N[C@@H](c1ccccc1)[C@]1(C(C)=O)CCOC1=O	inactive	inactive	inactive	inactive	inactive	inactive	
CO[C@@H]1c2cc(F)ccc2C(=CCCOC(=O)CC=Cc2ccccc2)[C@H]1C	inactive	inactive	inactive	inactive	inactive	inactive	
COc1ccc2c(c1)O[C@@H](c1ccc3c(c1)OCO3)[C@H](OC(=O)N[C@H](C)C1CCCCC1)C2=O	inactive	inactive	inactive	inactive	inactive	inactive	
